Reference: PubChem BioAssay (NCATS)
Results filed as inconclusive are left out. Active and inactive are the calls of the source. Calls follow the shape of the dose curve; as a rule, active = well fitted curve in the direction sought with a large enough effect; inconclusive = small, poorly fitted or top-dose-only effect, or another doubt; inactive = no such curve, though single readings can be large; an effect the other way counts as inactive or inconclusive.

Tests used:
[1] = qHTS of pediatric cancer cell lines to identify multiple opportunities for drug repurposing: Confirmatory screen for TC32 cells (AID 1347118);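 also: cells exposed to compound for 48 h before the read; nearly all actives have a fitted effect of over 65% in size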
Method in brief: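 Luminescent ATP read-out (CellTiter-Glo) of metabolically active TC32 cells after 48 h exposure. Concentration-response curves came from 11-point (MIPE, 0.78 nM–46 µM) or 8-point (NPC, 0.59 nM–46 µM) primary titrations; follow-up used 11 points.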

[2] = qHTS of pediatric cancer cell lines to identify multiple opportunities for drug repurposing: Confirmatory screen for MG 63 (6-TG R) cells (AID 1347119); also: nearly all actives have a fitted effect of over 55% in size
Method in brief: (§1)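 Cells (500-1,000/well) rested 5 h, then received compounds for 48 h; metabolically active cells were measured by CellTiter-Glo luminescence. Final concentrations spanned up to 46 µM (MIPE, 11-point) or 0.59 nM-46 µM (NPC, 8-point) in primary screens, 11-point in follow-ups.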

[3] = qHTS of pediatric cancer cell lines to identify multiple opportunities for drug repurposing: Confirmatory screen for control Hh wild type fibroblast cells (AID 1347121); also: nearly all actives have a fitted effect of over 70% in size
Method in brief: as §1

[4] = qHTS of pediatric cancer cell lines to identify multiple opportunities for drug repurposing: Confirmatory screen for Rh41 cells (AID 1347123);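 also: 48 h compound exposure; nearly all actives have a fitted effect of over 60% in size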
Method in brief: as §1

[5] = qHTS of pediatric cancer cell lines to identify multiple opportunities for drug repurposing: Confirmatory screen for Rh18 cells (AID 1347125); also: nearly all actives have a fitted effect of over 55% in size
Method in brief: as §1

[6] = qHTS of pediatric cancer cell lines to identify multiple opportunities for drug repurposing: Confirmatory screen for Saos-2 cells (AID 1347127); also: nearly all actives have a fitted effect of over 60% in size
Method in brief: as §1

[7] = qHTS of pediatric cancer cell lines to identify multiple opportunities for drug repurposing: Confirmatory screen for SK-N-SH cells (AID 1347129);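 also: cells exposed to compound for 48 h before viability read; nearly all actives have a fitted effect of over 60% in size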
Method in brief: as §1

[8] = system: Zika virus NS2B-NS3 protease (unlinked complex); assay: Primary screen GU Rhodamine qHTS for Zika virus inhibitors: Unlinked NS2B-NS3 protease assay (AID 1347159); also: nearly all actives have a fitted effect of over 60% in size
Method in brief: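 Percent inhibition came from the 15-min rise in Rhodamine110 fluorescence (1.5 microM substrate, ~15% conversion), normalized to no-inhibitor and no-enzyme wells and Hill-fitted. Unlinked protease, 25 nM, pH 8.0 Tris buffer; compounds up to 114 microM, 15-min preincubation.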

[9] = qHTS of pediatric cancer cell lines to identify multiple opportunities for drug repurposing: Confirmatory screen for U-2 OS cells (AID 1347122); also: nearly all actives have a fitted effect of over 65% in size
Method in brief: as §1

[10] = qHTS of pediatric cancer cell lines to identify multiple opportunities for drug repurposing: Confirmatory screen for RD cells (AID 1347124);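 also: cells exposed to compound for 48 h before viability readout; nearly all actives have a fitted effect of over 65% in size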
Method in brief: as §1

[11] = qHTS of pediatric cancer cell lines to identify multiple opportunities for drug repurposing: Confirmatory screen for Rh30 cells (AID 1347126); also: nearly all actives have a fitted effect of over 55% in size
Method in brief: as §1

[12] = qHTS of pediatric cancer cell lines to identify multiple opportunities for drug repurposing: Confirmatory screen for OHS-50 cells (AID 1347128);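 also: compound exposure lasted 48 h at 37 degrees C; nearly all actives have a fitted effect of over 55% in size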
Method in brief: as §1

[13] = system: Zika virus NS2B-NS3 protease; assay: Primary screen GU AMC qHTS for Zika virus inhibitors (AID 1347154); also: nearly all actives have a fitted effect of over 70% in size
Method in brief: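 Fluorogenic AMC-substrate cleavage by noncovalent NS2B-NS3 protease complex (25 nM, pH 8.0 Tris buffer with Tween 20) followed for 15 minutes at room temperature (~20% conversion). Percent inhibition from ex340/em450 signal change, fitted by 4-parameter Hill equation.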
Potency is read from the fitted curve at half-maximal effect.

Compound	Potency [1]	Potency [2]	Potency [3]	Potency [4]	Potency [5]	Potency [6]	Potency [7]	Potency [8]	Potency [9]	Potency [10]	Potency [11]	Potency [12]	Potency [13]
Cc1cnc(Nc2ccc(F)cc2Cl)nc1-c1c[nH]c(C(=O)N[C@H](CO)c2cccc(Cl)c2)c1	inactive	inactive	inactive	18.5 µM (active)	inactive	inactive	18.7 µM (active)	39.8 µM (active)	–	–	–	–	–
CC1(C)O[C@@H]2C[C@@H]3[C@H]4C[C@@H](F)C5=CC(=O)C=C[C@]5(C)[C@@]4(F)[C@@H](O)C[C@]3(C)[C@]2(C(=O)CO)O1	0.369 µM (active)	2.61 µM (active)	inactive	0.585 µM (active)	inactive	0.117 µM (active)	–	–	1.31 µM (active)	8.27 µM (active)	inactive	82.7 nM (active)	inactive
Cc1ccc(NC(=O)C2(c3ccc4c(c3)OC(F)(F)O4)CC2)nc1-c1cccc(C(=O)O)c1	inactive	inactive	inactive	8.27 µM (active)	–	inactive	inactive	17.8 µM (active)	9.27 µM (active)	10.4 µM (active)	–	–	inactive
COc1cccc2nc(-c3cccs3)nc(NN3C(=O)C=C(C)C3=O)c12	0.737 µM (active)	2.93 µM (active)	–	0.827 µM (active)	20.8 µM (active)	2.93 µM (active)	2.96 µM (active)	inactive	1.85 µM (active)	5.22 µM (active)	3.69 µM (active)	–	inactive
COc1cc2c(Oc3ccc(-c4cnc(Nc5ccc(F)cc5)n(C)c4=O)cc3F)ccnc2cc1OCCCN1CCOCC1	2.93 µM (active)	2.93 µM (active)	–	3.69 µM (active)	8.27 µM (active)	7.37 µM (active)	3.32 µM (active)	inactive	–	11.7 µM (active)	–	3690 nM (active)	24.1 µM (active)
Cc1ccc2nc(NC(=O)CSc3nc4c(c(=O)n3-c3ccccc3)SCC4)sc2c1	8.27 µM (active)	5.22 µM (active)	14.7 µM (active)	20.8 µM (active)	inactive	inactive	–	inactive	–	–	inactive	–	–
CN1CCN(Cc2ccc(NC(=O)Nc3ccc(Oc4cc(NC(=O)C5CC5)ncn4)cc3)cc2C(F)(F)F)CC1	0.165 µM (active)	2.61 µM (active)	–	0.233 µM (active)	0.369 µM (active)	0.369 µM (active)	0.743 µM (active)	inactive	–	0.414 µM (active)	–	585 nM (active)	inactive
Cc1[nH]c2ccccc2c1CCNCc1ccc(C=CC(=O)NO)cc1	0.117 µM (active)	0.165 µM (active)	–	0.0041 µM (active)	0.165 µM (active)	0.233 µM (active)	0.469 µM (active)	–	–	inactive	–	–	inactive
C=C1C(=CC=C2CCC[C@]3(C)[C@@H]([C@H](C)C=C[C@H](C)C(C)C)CC[C@@H]23)C[C@@H](O)C[C@@H]1O	23.3 µM (active)	2.93 µM (active)	inactive	–	inactive	inactive	inactive	–	–	–	–	–	inactive
CN(C)CC(C)(C)CNc1nn2c(-c3ccccc3)nnc2cc1C1CCC1	18.5 µM (active)	inactive	inactive	–	inactive	inactive	inactive	inactive	–	inactive	–	inactive	inactive
CN(C)Cc1c(C(=O)NCCOc2ccc(C(=O)NO)cc2)oc2ccccc12	0.737 µM (active)	1.47 µM (active)	–	0.293 µM (active)	0.827 µM (active)	1.47 µM (active)	3.72 µM (active)	inactive	–	1.65 µM (active)	1.65 µM (active)	–	inactive
CC1(C)OC2=C(C(=O)c3ccccc3C2=O)[C@H](NCc2ccccc2)[C@H]1O	4.14 µM (active)	16.5 µM (active)	13.1 µM (active)	2.93 µM (active)	7.37 µM (active)	8.27 µM (active)	5.9 µM (active)	–	–	8.27 µM (active)	–	–	inactive
COc1cc2c(Oc3ccc(NC(=O)C4(C(=O)Nc5ccc(F)cc5)CC4)cc3F)ccnc2cc1OCCCN1CCOCC1	1.85 µM (active)	7.37 µM (active)	20.8 µM (active)	7.37 µM (active)	7.37 µM (active)	4.14 µM (active)	1.87 µM (active)	inactive	8.27 µM (active)	10.4 µM (active)	–	3690 nM (active)	inactive
CCC1=C[C@@H]2CN(C1)Cc1c([nH]c3ccccc13)[C@@](C(=O)OC)(c1cc3c(cc1OC)N(C)[C@@H]1[C@@](O)(C(=O)OC)[C@H](OC(C)=O)[C@]4(CC)C=CCN5CC[C@]31[C@@H]54)C2	6.57 µM (active)	13.1 µM (active)	inactive	0.369 µM (active)	inactive	7.37 µM (active)	5.9 µM (active)	–	–	0.369 µM (active)	–	–	inactive
NC(=O)Nc1cc(-c2cccc(F)c2)sc1C(=O)N[C@H]1CCCNC1	0.737 µM (active)	1.04 µM (active)	20.8 µM (active)	1.47 µM (active)	6.57 µM (active)	1.65 µM (active)	3.72 µM (active)	inactive	1.17 µM (active)	–	–	737 nM (active)	–
